HCV inhibitor: blocks hepatitis C virus; Huh7.5.1 HCVcc-Cre infection, luciferase reporter, 44 h; Potency, µM (highest dose often 41.8 µM), for the others: top-dose activity change, negative = inhibition, actives largely listed as inhibitors; 340,000 tested, 3.4% active; note: potency is the fitted concentration of half-maximal effect; % is set by controls: 0 for no effect and ±100 for the full control effect
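Cells seeded at 1,000/well and cultured 4 h, then compounds added followed by HCVcc-Cre virus (~0.5 moi). After 44 h further culture, luciferase substrate was added, plates held 15 min at room temperature, and luminescence read for 15 sec.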
Cycloheximide cs: counter-screen hit for Shiga toxin inhibitors, cycloheximide | max response, % | 300,000 tested, 12% active | AID 2314 | cell reporter, cycloheximide protein synthesis inhibition counterscreen; in the data active = max response mostly above about 13%, no sharp cut-off; inactive = mostly below about 14%; note: read at 38.3 µM for the half of the compounds with a filed dose; 0% is about no effect
Pf growth 48h: P. falciparum growth inhibition at 48 hours (one generation); Potency, µM (highest dose often 28.7 µM), for inactives: at the top dose activity change, negative = inhibition, usual class: inhibitors; P. falciparum luciferase growth in erythrocytes, 48 h; 310,000 tested, 5.9% active; note: potency is the fitted concentration of half-maximal effect; % is set by controls: 0 for no effect and ±100 for the full control effect
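Erythrocytes infected with P. falciparum carrying an integrated firefly luciferase reporter (2% hematocrit, 0.1% parasitemia final) were exposed to compounds in RPMI 1640 with 0.5% Albumax at 37 C, 5% CO2. Growth inhibition was scored as reduced luminescence.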
AMA1-RON2 inh: inhibitors of Plasmodium falciparum AMA1-RON2 interaction; AlphaScreen AMA1-biotinylated RON2 peptide binding; Potency, µM (top dose mostly 58.2 µM), for the others: at the highest dose activity change, negative = inhibition, actives largely listed as inhibitors; 360,000 tested, 0.2% active; AID 720542;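 note: potency is the fitted concentration of half-maximal effect; 0% = vehicle wells and -100% = peptide control; nearly all actives have a fitted effect of over 45% in size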
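AMA1 (3D7) with his tag at 25 nM final met compounds first, then biotinylated RON2 peptide at 25 nM; detection used donor plus acceptor beads, 10 µg/mL apiece, read by AlphaScreen after 30 min at room temperature.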
Shiga inhibitor: blocks Shiga toxin action in Vero cells. Vero cells, Shiga toxin protein synthesis inhibition reporter. AID 2315. inhibition, % at 38.7 µM. 290,000 tested, 9.2% active; in the data active = inhibition mostly above about 28%, no sharp cut-off; inactive = mostly below about 43%; note: 0% is about no effect
Pf growth 96h: P. falciparum growth inhibition at 96 hour, primary screen for plastid delayed-death inhibitors. Potency, µM (highest dose often 28.7 µM), inactives show at the top dose activity change, negative = inhibition, hits mostly inhibitors. P. falciparum luciferase reporter growth, 96 h. AID 504834. 320,000 tested, 6.9% active; note: potency is the fitted concentration of half-maximal effect; % is set by controls: 0 for no effect and ±100 for the full control effect
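Infected RBCs, 2% Hct / 0.05% parasitemia final; luciferase-reporter P. falciparum; cpd 96 h, 37 C, 5% CO2; luciferase detection reagent; luminescence.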
* hit, by the source's call; ? = inconclusive; . = no result given; [ ] = dose if it differs, or a comment. Rows were chosen to be rich in hits. Some 21% of all compounds tested hit in one or more screens of this group. Unless noted, calls come from the whole dose curve; as a rule, active = well fitted curve in the direction sought with a large enough effect; inconclusive = small, poorly fitted or top-dose-only effect, or another doubt; inactive = no such curve, though single readings can be large; an effect the other way counts as inactive or inconclusive.

SMILES	HCV inhibitor	Cycloheximide cs	Pf growth 48h	AMA1-RON2 inh	Shiga inhibitor	Pf growth 96h
CCOC(=O)Cn1nnnc1CN(Cc1cccs1)Cc1cc2cc(C)cc(C)c2[nH]c1=O	-5%	-1	.	-8%	15	10µM*
Clc1ccc2c(N3CCCC3)ccnc2c1	?	0	3.7µM*	-12%	-5	.
Cc1ccc(/C=C2\SC(N3CCN(C(c4ccccc4)c4ccccc4)CC3)=NC2=O)o1	?	4	5.9µM*	?	-10	1.7µM*
N#CN1C2CCC1CC(O)(c1ccccc1)C2 (stereo not drawn)	.	.	.	-2%	.	.
COc1ccc(-c2cccc(C3CC=CC4C3C(=O)N(Cc3ccccc3)C4c3ccc(OC)c(Cl)c3)c2)cc1 (stereo not drawn)	-23%	-1	12µM*	0%	19	9.3µM*
O=c1[nH]c2cc(C(F)(F)F)c(N3CCOCC3)cc2n(CP(=O)(O)O)c1=O	.	-3	12%	.	-4	16%
COc1ccc(C)cc1-n1c(SCC(=O)NCC2CCCO2)nc2c([nH]c3ccccc32)c1=O (stereo not drawn)	8.9µM*	0	9.3µM*	-15%	-7	?
COc1cccc(CNC(=O)c2ccc(C)c(S(=O)(=O)N3CCCCC3)c2)c1	10µM*	.	?	-2%	.	?
CC1CCN(C(=O)CSc2nnc(-c3cc4ccccc4cc3O)n2Cc2ccco2)CC1	?	-2	12µM*	19%	-21	3%[5.75 µM]
Cc1cc(C)c(-c2csc(NC(=O)C3=COCCO3)n2)cc1C	?	.	39%	-8%	.	15%
COc1ccc(-c2ccccc2NC(=O)C2CCCN(Cc3ccc(C)o3)C2)cc1 (stereo not drawn)	-29%	-1	?	-14%	-10	?
CC1=C[C@H](C)[C@H](c2c(F)cccc2Cl)CC1=O	27%	1	15%	-4%	-13	-26%
COc1ccc(Cc2noc(CN3CCCN(C4Cc5ccccc5C4)CC3)n2)cc1OC	?	1	?	9%	-6	10%
O=C(CN1C(=O)NC2(CCc3ccccc32)C1=O)Nc1ccc(Cl)cc1F (stereo not drawn)	.	.	.	-4%	.	.
COc1ccc([C@H]2N[C@]3(CCCN(Cc4ccccc4)C3=O)[C@H]3C(=O)N(Cc4ccccc4)C(=O)[C@@H]23)cc1	.	.	.	-1%	.	.
C=C(C)CSc1nc2sc3c(c2c(=O)n1-c1ccc(C)cc1)CCN(C)C3	?	-1	1.3µM*	-1%	8	0.93µM*
Cn1cccc1C(=O)OCc1ccc(C(C)(C)C)cc1	-1%	32*	128%	?	98*	83%
COc1ccccc1CNC(=O)COC(=O)C1CCN(S(=O)(=O)c2ccc(C)c(C)c2)CC1	36%	.	-12%	-18%	.	21%
Cc1ccc(C)c(NS(=O)(=O)c2cc(C(=O)NCc3ccccn3)ccc2C)c1	-3%	5	-22%	46%	-4	?
CN1CCC(N(C)c2ccc(C(N)=O)cc2[N+](=O)[O-])CC1	-4%	-8	21%	4%	-3	2%
CN(C)C(Cc1ccccc1)C(=O)c1c[nH]c2ccccc12 (stereo not drawn)	-5%	28*	.	2%	63	?
CCn1c(SCC(=O)c2ccc3c(c2)OCCO3)nnc1-c1ccco1	-22%	15*	-5%	-24%	8	0%
COc1ccc(/C=N/n2cncn2)cc1Cn1nc(C)c([N+](=O)[O-])c1C	-20%	1	-8%	23%	10	12%
Cc1ccc(-n2c(C)cc(/C=N/NC(=O)c3ccncc3)c2C)c(C)c1	?	14	2.3µM*	1%	13	1.7µM*
COc1ccccc1C(=O)Nc1nnc(SCC(=O)NCc2ccco2)s1	-19%	43*	215%	8%	63*	114%
SMILES	HCV inhibitor	Cycloheximide cs	Pf growth 48h	AMA1-RON2 inh	Shiga inhibitor	Pf growth 96h
CCCCN(CC)CCCNC(=O)c1cc2c(=O)n(CC)c3ccccc3c2s1	25µM*	-6	-21%[0.00184 µM]	-7%	-3	-2%
O=C(N/N=C/c1ccc(N2CCOCC2)s1)c1ccc(NS(=O)(=O)c2cccs2)cc1	-2%	10	?	83%	41	-16%
COc1cc(NC(=O)c2ccc(NS(=O)(=O)c3c(C)noc3C)cc2)cc(OC)c1	-20%	-3	?	-10%	17	0.33µM*
CSc1ccccc1NC(=O)C(=O)c1c[nH]c2ccccc12	?	42*	160%	-8%	117*	99%
CSc1nc2sc3c(c2c(=O)[nH]1)CC(C)(C)OC3	-2%	7	?	2%	.	-20%
COc1ccccc1CN(C)CC(=O)Nc1cccc(S(=O)(=O)N2CCCCC2)c1	?	.	12µM*	10%	.	?
CNc1cc(C)nc(-n2nc(C)cc2C)n1	4%	4	8.3µM*	2%	9	4.7µM*
Cc1c[nH]c2ccccc12	16%	.	-20%	8%	.	78%
COc1ccc2c(c1)C(C)CC(C)(C)N2C(=O)CSc1nc2ccccc2s1 (stereo not drawn)	?	-3	?	5%	-12	10µM*
CCc1cc2c(=O)c(-c3ccc4c(c3)OCCO4)c(C)oc2cc1OS(C)(=O)=O	?	0	?	-8%	7	4.1µM*
COc1ccc(-c2cc(-c3n[nH]c(=S)n3-c3cc(OC)ccc3OC)[nH]n2)cc1	-38%	-6	-4%	18%	-10	16%
O=C(CCCCC(=O)NN=Cc1ccccc1O)NN=Cc1ccccc1O	?	.	.	80%	.	.
CC1=C(C(=O)OCc2cc(C)on2)N2C(=O)[C@@H](NC(=O)OCc3cc(C)on3)[C@H]2SC1	27%	.	-26%	52%	.	22%
COc1ccc(CNCc2cc(Cl)ccc2O)cc1	?	.	9.3µM*	8%	.	13µM*
CCCCN(CCCC)CCNC(=O)c1ccc2nc(-c3ccccc3NC(C)=O)c(=O)[nH]c2c1	-25%	13	2.3µM*	-3%	-6	5%
Cc1ccc(NC(=O)N2CCN(Cc3ccc4c(c3)OCO4)CC2)cc1	.	7	.	28%	-10	13µM*
COc1cc2cc(C(=O)NCCc3ccccc3)[nH]c2cc1OC	-18%	12	8%	6%	25	?
CCCOc1ccccc1C(=O)N(Cc1cccc(Br)c1)C1CCS(=O)(=O)C1 (stereo not drawn)	14%	-4	?	-3%	-4	?

From PubChem
